# From article PMC7862700, “An all-to-all approach to the identification of sequence-specific readers for epigenetic DNA modifications on cytosine”
# Assays:
# Assay in all cases: DAPPL (digital affinity profiling via proximity ligation, sequencing); 10 mM Tris-HCl pH 7.5, 50 mM NaCl, 1 mM DTT, 4% glycerol, room temperature, 30 min; GST-TFs on glutathione beads, 16-mer random dsDNA library, 0.1% formaldehyde crosslink after washing; high values mean tight binding
# FLI1 = target: T1, FLI1 (Homo sapiens, UniProt Q01543 1-452); settings: protein: recombinant; tags: N-terminal GST; dsDNA, one strand shown
# T1 sequence: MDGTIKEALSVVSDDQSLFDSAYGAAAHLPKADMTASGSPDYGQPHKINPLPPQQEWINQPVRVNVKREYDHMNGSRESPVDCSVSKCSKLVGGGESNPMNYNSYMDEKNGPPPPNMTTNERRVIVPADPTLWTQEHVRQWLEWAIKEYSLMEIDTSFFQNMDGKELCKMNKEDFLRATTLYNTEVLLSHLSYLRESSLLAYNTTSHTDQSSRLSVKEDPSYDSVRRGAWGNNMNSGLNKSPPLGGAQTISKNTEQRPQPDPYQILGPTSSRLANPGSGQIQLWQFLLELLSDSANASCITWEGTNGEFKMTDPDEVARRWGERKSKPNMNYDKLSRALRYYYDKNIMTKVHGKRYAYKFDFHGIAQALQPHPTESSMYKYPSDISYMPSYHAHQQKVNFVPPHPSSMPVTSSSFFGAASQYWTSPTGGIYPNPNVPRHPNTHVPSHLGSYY
# In short: (§1)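 Sequencing on an Illumina NextSeq500 followed washing, crosslinking with 0.1% formaldehyde, proximity ligation (BsaI/T4 ligase, 1 h, 37 °C) and PCR amplification of pools that had been incubated for 30 min at room temperature with 200 nmole of a random double-stranded 16-mer DNA library in Tris/NaCl/DTT/glycerol buffer. Each pool held DNA-barcoded human transcription factors, expressed in yeast as GST fusions and captured on glutathione beads, plus a tag-only sample. Binding signal is a hexamer's read frequency for a factor divided by its frequency in the tag-only sample.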
# ELK1 = target: T2, ELK1 (Homo sapiens, UniProt P19419 1-428); settings: protein: recombinant; tags: N-terminal GST; dsDNA, one strand shown
# T2 sequence: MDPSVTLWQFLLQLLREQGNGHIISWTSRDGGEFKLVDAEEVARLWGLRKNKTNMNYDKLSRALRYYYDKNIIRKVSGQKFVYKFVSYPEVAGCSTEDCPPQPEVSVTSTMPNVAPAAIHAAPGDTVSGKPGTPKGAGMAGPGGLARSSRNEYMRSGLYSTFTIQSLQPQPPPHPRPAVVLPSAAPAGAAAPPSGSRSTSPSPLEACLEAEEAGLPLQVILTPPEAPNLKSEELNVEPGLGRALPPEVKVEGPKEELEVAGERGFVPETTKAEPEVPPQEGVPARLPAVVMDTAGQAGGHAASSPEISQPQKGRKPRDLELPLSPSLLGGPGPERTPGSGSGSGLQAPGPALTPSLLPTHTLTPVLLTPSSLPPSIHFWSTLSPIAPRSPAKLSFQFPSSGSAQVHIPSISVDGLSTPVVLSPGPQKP
# In short: as §1
# GABPA = target: T3, GABPA (Homo sapiens, UniProt Q06546 1-454); settings: protein: recombinant; tags: N-terminal GST; dsDNA, one strand shown
# T3 sequence: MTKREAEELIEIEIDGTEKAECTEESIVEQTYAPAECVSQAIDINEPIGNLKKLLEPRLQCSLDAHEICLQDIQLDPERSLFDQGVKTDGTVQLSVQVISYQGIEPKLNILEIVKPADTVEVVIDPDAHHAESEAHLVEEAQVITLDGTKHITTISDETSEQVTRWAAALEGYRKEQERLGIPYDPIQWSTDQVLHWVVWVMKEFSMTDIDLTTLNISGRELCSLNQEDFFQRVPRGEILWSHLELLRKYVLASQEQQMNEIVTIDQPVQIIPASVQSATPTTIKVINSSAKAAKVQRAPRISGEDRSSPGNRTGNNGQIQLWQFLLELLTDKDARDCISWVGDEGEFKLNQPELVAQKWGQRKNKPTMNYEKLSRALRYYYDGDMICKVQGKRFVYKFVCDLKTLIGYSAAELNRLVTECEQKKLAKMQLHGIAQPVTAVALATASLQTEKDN
# In short: as §1
# ERG = target: T4, ERG (Homo sapiens, UniProt P11308 1-479); settings: protein: recombinant; tags: N-terminal GST; dsDNA, one strand shown
# T4 sequence: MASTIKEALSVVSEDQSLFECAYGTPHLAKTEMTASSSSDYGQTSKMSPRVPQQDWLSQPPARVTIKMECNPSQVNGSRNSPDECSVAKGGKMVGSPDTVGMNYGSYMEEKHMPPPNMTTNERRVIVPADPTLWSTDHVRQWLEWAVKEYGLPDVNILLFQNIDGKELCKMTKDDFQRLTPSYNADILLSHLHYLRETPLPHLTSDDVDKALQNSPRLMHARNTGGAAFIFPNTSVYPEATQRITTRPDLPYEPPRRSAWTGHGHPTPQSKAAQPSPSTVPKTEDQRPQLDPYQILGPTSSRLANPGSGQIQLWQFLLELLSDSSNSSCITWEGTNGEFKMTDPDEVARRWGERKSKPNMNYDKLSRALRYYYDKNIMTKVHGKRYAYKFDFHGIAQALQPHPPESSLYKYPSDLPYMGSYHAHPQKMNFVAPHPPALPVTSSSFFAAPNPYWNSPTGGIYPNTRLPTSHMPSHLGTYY
# In short: as §1
# ELF1 = ELF1 (Homo sapiens, UniProt P32519 1-619); settings: protein: recombinant; tags: N-terminal GST; dsDNA, one strand shown
# In short: as §1
# EHF = target: T5, EHF (Homo sapiens, UniProt Q9NZC4 1-300); settings: protein: recombinant; tags: N-terminal GST; dsDNA, one strand shown
# T5 sequence: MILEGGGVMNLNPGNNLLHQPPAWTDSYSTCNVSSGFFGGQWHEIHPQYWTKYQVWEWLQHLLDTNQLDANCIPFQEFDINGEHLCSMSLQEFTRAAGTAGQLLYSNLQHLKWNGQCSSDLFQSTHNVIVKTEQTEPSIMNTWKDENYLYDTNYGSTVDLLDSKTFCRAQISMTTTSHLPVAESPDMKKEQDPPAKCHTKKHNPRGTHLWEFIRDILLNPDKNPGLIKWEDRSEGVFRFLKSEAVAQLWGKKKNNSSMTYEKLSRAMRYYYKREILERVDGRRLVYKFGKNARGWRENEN
# In short: as §1
# SPI1 = SPI1 (Homo sapiens, UniProt P17947 1-270); settings: protein: recombinant; tags: N-terminal GST; dsDNA, one strand shown
# In short: as §1
# SPIB = SPIB (Homo sapiens, UniProt Q01892 1-262); settings: protein: recombinant; tags: N-terminal GST; dsDNA, one strand shown
# In short: as §1
# ELK3 = target: T6, ELK3 (Homo sapiens, UniProt P41970 1-407); settings: protein: recombinant; tags: N-terminal GST; dsDNA, one strand shown
# T6 sequence: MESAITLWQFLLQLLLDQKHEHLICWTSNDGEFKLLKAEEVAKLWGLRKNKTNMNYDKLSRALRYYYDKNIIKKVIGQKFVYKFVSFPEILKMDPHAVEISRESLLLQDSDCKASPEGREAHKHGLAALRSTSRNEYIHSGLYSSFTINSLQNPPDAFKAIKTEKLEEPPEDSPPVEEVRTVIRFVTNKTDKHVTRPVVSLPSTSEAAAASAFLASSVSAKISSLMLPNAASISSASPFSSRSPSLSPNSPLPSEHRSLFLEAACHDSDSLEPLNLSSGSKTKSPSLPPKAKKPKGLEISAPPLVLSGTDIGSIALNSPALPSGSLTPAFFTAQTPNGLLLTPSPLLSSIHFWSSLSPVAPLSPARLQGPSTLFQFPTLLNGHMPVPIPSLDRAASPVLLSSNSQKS
# In short: as §1
# FEV = target: T7, FEV (Homo sapiens, UniProt Q99581 1-238); settings: protein: recombinant; tags: N-terminal GST; dsDNA, one strand shown
# T7 sequence: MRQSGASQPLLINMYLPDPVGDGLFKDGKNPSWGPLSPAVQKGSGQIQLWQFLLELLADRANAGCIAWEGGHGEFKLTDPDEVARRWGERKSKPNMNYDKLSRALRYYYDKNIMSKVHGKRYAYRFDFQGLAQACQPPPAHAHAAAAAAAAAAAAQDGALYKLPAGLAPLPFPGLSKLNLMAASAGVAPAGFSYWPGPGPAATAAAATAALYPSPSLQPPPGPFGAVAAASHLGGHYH
# In short: as §1
# ETV5 = ETV5 (Homo sapiens, UniProt P41161 1-510); settings: protein: recombinant; tags: N-terminal GST; dsDNA, one strand shown
# In short: as §1
# HSF1 = HSF1 (Homo sapiens, UniProt Q00613 1-529); settings: protein: recombinant; tags: N-terminal GST; chain copies: 3; dsDNA, one strand shown
# In short: as §1
# SPIC = target: T8, SPIC (Homo sapiens, UniProt Q8N5J4 1-248); settings: protein: recombinant; tags: N-terminal GST; dsDNA, one strand shown
# T8 sequence: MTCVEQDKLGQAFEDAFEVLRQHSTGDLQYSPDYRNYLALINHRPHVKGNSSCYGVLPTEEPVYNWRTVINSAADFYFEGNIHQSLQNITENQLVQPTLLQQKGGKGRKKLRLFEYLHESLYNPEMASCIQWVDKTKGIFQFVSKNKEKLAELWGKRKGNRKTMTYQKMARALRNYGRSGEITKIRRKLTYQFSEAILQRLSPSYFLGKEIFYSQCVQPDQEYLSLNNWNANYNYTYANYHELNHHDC
# In short: as §1
# ELF4 = ELF4 (Homo sapiens, UniProt Q99607 1-663); settings: protein: recombinant; tags: N-terminal GST; dsDNA, one strand shown
# In short: as §1
# ELK4 = target: T9, ELK4 (Homo sapiens, UniProt P28324-2 1-405); settings: protein: recombinant; tags: N-terminal GST; dsDNA, one strand shown
# T9 sequence: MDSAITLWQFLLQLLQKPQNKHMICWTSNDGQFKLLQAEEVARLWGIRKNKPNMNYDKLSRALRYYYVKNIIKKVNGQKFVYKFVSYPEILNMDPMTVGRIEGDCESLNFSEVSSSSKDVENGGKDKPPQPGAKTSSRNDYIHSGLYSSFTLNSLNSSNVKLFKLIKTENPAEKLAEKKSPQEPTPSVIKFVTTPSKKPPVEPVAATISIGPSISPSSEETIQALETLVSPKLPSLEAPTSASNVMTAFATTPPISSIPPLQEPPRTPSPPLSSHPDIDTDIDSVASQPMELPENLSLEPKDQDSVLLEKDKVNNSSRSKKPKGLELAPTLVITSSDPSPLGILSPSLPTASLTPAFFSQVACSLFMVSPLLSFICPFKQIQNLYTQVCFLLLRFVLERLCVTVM
# In short: as §1
# ETV2 = target: T10, ETV2 (Homo sapiens, UniProt O00321 1-342); settings: protein: recombinant; tags: N-terminal GST; dsDNA, one strand shown
# T10 sequence: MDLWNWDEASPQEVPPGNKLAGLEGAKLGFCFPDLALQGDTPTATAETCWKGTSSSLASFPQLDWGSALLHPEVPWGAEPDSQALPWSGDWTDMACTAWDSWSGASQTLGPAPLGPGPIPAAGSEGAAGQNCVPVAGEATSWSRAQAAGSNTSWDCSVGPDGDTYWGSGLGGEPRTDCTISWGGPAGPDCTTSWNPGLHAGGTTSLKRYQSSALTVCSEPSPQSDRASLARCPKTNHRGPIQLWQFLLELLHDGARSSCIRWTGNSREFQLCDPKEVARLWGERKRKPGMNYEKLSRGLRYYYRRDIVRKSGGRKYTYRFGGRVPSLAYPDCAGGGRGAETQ
# In short: as §1
# ELF3 = target: T11, ELF3 (Homo sapiens, UniProt P78545 1-371); settings: protein: recombinant; tags: N-terminal GST; dsDNA, one strand shown
# T11 sequence: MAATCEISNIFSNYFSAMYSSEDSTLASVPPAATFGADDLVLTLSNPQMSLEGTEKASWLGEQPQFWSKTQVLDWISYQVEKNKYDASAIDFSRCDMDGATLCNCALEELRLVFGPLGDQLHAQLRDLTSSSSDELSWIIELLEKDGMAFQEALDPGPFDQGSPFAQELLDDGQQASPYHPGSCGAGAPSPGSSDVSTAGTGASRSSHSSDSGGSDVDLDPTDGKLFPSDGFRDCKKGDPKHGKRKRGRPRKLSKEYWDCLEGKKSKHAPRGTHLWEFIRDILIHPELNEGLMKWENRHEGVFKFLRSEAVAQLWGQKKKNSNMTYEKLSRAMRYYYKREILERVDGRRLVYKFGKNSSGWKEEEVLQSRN
# In short: as §1
# CRX = CRX (Homo sapiens, UniProt O43186 1-299); settings: protein: recombinant; tags: N-terminal GST; dsDNA, one strand shown
# In short: as §1
# ETV1 = ETV1 (Homo sapiens, UniProt P50549 1-477); settings: protein: recombinant; tags: N-terminal GST; dsDNA, one strand shown
# In short: as §1
# SPIB, sequence (Q01892 whole entry): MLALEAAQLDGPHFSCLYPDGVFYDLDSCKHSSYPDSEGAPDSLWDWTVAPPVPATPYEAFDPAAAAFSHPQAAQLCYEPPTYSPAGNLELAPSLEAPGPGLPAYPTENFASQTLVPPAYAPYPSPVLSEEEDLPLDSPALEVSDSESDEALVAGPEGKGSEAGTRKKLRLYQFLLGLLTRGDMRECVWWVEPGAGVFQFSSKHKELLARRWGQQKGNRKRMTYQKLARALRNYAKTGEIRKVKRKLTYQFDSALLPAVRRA
# ETV1, sequence (P50549 whole entry): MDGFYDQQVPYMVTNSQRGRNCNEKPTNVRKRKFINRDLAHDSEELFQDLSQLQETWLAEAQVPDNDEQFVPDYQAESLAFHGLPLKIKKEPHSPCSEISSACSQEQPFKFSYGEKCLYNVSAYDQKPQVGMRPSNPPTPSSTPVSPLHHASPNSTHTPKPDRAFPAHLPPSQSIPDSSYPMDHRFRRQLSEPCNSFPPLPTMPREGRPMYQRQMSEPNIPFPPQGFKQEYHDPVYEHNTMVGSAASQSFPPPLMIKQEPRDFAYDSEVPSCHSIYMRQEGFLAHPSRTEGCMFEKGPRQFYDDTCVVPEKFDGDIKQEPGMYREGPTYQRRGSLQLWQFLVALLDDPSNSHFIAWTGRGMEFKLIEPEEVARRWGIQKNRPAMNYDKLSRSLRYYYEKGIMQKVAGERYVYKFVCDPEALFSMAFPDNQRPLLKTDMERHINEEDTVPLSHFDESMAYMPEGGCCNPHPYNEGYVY
# ELF4, sequence (Q99607 whole entry): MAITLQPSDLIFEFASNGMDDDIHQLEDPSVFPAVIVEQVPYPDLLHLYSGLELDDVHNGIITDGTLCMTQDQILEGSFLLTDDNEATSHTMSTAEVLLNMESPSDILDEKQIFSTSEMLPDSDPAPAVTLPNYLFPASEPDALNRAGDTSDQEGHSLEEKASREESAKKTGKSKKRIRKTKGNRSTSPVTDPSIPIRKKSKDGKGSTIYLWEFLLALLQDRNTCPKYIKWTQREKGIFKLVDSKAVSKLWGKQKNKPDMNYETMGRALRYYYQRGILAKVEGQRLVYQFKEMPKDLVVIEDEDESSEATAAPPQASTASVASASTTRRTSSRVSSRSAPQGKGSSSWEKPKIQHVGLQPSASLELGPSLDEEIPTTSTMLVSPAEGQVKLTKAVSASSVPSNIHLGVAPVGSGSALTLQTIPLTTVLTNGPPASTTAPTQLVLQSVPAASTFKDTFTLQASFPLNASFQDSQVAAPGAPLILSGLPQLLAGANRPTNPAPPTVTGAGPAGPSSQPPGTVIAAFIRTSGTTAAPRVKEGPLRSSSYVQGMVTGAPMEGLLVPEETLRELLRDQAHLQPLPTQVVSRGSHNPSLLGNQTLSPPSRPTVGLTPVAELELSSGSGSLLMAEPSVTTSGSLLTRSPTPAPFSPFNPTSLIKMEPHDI
# HSF1, sequence (Q00613 whole entry): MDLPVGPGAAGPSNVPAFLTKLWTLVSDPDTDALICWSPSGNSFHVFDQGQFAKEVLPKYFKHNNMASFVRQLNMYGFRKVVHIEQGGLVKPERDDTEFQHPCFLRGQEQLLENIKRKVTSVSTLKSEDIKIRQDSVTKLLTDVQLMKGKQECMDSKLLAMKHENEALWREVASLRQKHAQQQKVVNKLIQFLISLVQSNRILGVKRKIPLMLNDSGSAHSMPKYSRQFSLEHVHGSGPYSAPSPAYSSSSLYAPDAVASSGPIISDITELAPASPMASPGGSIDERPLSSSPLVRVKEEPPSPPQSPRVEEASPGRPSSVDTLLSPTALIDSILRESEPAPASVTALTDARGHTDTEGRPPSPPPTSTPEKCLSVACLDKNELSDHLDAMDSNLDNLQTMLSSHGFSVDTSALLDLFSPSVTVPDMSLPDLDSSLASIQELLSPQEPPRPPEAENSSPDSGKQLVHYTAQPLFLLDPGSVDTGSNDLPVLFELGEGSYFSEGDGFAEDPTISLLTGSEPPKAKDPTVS
# CRX, sequence (O43186 whole entry): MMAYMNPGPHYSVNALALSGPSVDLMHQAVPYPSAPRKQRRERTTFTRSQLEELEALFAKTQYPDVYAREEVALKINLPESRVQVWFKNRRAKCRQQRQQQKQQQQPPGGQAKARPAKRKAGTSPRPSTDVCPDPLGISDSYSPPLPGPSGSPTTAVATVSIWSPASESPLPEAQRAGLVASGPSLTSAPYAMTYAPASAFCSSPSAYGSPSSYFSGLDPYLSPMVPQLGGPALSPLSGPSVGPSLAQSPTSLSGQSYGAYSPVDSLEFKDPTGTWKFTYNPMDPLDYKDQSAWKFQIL
# ELF1, sequence (P32519 whole entry): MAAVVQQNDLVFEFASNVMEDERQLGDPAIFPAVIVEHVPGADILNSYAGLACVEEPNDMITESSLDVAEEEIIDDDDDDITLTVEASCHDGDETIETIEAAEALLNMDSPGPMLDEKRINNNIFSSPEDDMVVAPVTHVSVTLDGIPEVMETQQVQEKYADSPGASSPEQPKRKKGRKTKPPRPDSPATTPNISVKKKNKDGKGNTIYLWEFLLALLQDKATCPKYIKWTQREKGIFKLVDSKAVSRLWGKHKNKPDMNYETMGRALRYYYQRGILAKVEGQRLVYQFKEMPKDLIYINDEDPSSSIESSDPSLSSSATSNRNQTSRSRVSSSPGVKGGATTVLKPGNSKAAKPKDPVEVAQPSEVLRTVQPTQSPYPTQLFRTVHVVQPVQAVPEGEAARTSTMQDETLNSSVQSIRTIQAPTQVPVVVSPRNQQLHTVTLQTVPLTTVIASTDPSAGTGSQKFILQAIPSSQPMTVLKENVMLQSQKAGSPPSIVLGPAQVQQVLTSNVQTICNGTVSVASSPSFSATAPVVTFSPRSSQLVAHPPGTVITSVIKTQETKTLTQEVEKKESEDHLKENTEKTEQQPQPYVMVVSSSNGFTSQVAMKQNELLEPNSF
# ETV5, sequence (P41161 whole entry): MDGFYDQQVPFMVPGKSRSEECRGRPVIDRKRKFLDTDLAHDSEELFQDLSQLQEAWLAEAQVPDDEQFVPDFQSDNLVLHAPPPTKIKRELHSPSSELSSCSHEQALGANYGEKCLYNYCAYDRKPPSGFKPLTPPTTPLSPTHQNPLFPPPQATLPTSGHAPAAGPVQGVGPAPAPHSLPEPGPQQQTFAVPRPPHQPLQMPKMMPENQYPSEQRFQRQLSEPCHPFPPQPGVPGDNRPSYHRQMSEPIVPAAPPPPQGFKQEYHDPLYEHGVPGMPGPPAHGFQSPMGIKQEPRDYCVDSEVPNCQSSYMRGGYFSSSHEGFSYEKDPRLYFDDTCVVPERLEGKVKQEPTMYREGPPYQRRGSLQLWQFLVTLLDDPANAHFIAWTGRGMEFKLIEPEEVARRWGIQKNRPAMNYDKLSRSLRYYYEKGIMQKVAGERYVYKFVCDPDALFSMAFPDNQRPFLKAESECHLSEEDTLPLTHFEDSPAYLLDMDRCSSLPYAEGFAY
sequence,measurement,setting,value
AACCAA,binding signal,FLI1,"1.24 fold enrichment (6-mer frequency, TF over GST control)"
same,binding signal,ELK1,"1.22 fold enrichment (6-mer frequency, TF over GST control)"
same,binding signal,GABPA,"1.25 fold enrichment (6-mer frequency, TF over GST control)"
same,binding signal,ERG,"1.16 fold enrichment (6-mer frequency, TF over GST control)"
same,binding signal,ELF1,"1.22 fold enrichment (6-mer frequency, TF over GST control)"
same,binding signal,EHF,"1.22 fold enrichment (6-mer frequency, TF over GST control)"
same,binding signal,SPI1,"1.19 fold enrichment (6-mer frequency, TF over GST control)"
same,binding signal,SPIB,"1.15 fold enrichment (6-mer frequency, TF over GST control)"
same,binding signal,ELK3,"1.19 fold enrichment (6-mer frequency, TF over GST control)"
same,binding signal,FEV,"1.19 fold enrichment (6-mer frequency, TF over GST control)"
same,binding signal,ETV5,"1.21 fold enrichment (6-mer frequency, TF over GST control)"
same,binding signal,HSF1,"1.08 fold enrichment (6-mer frequency, TF over GST control)"
same,binding signal,SPIC,"1.1 fold enrichment (6-mer frequency, TF over GST control)"
same,binding signal,ELF4,"1.33 fold enrichment (6-mer frequency, TF over GST control)"
same,binding signal,ELK4,"1.05 fold enrichment (6-mer frequency, TF over GST control)"
same,binding signal,ETV2,"1.21 fold enrichment (6-mer frequency, TF over GST control)"
same,binding signal,ELF3,"1.32 fold enrichment (6-mer frequency, TF over GST control)"
same,binding signal,CRX,"1.09 fold enrichment (6-mer frequency, TF over GST control)"
same,binding signal,ETV1,"1.2 fold enrichment (6-mer frequency, TF over GST control)"
